Here are results for 38 molecules from PubChem BioAssay (Tox21).

Several values for one entry are separate records, joined by “and”; a condition that tells them apart may be missing. Identical values can stand only once. Records with an inconclusive call do not appear. A call without a number means that no potency is given here. Some compounds were tested as several samples or in several runs, with calls that do not always agree. Activity calls are given as the source filed them. Unless noted, calls come from the whole dose curve; as a rule, active = well fitted cell-killing curve with a large enough effect in the repeat runs; inconclusive = weak or mixed curves, or effect the other way; inactive = flat fitted curve, though single readings scatter.

Sequence of Estrogen receptor beta (Homo sapiens) (Q92731 whole entry, looked up): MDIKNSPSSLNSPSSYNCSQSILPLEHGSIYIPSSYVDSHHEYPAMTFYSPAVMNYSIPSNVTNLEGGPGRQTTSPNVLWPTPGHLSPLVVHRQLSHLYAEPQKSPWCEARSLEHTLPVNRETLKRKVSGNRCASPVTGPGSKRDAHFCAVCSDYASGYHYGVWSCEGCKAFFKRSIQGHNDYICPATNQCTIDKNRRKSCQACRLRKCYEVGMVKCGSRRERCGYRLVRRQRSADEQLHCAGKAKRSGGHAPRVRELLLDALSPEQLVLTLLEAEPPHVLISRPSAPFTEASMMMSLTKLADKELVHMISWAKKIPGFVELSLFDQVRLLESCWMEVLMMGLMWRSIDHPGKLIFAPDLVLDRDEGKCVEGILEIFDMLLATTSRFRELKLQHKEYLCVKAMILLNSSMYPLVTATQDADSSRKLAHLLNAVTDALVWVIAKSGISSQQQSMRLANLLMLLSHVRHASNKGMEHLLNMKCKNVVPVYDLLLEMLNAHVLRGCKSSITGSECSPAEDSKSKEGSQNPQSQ

Test system in one test: not listed separately
Nature of the test: qHTS assay to identify small molecule antagonists of the sonic hedgehog signaling (Shh) pathway (AID 1259369; calls by dose curve; note: nearly all actives have a fitted effect of over 45% in size; note: potency is the fitted concentration of half-maximal effect). As to conditions: NIH/3T3 Gli1-Luc reporter, Shh antagonist, luminescence 24 h; series mostly up to 92.4 µM. The method, boiled down:
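Antagonist mode: compound added to 3T3 Gli1-Luc cells followed by conditioned-medium stimulation, 24 h at 37 C, 5% CO2. Inhibition taken as loss of Gli1-driven luciferase luminescence.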
As for `ClCC(Cl)CCl`, the Potency entry was “inactive”.
`CC[n+]1c(-c2ccccc2)c2cc(N)ccc2c2ccc(N)cc21`: the Potency is 17.1 µM (active).
`O=[N+]([O-])c1ccc(Cl)c([N+](=O)[O-])c1`: the Potency was 1.1 µM (active) and 6.86 µM (active).
On the same count and under the same terms, as for `CCCCSP(=O)(SCCCC)SCCCC`, the entry is “inactive”.
The same measure, in the same setting: the value for `O=[N+]([O-])c1ccc(Nc2ccccc2)cc1` was 17.2 µM (active).
As for `C[N+](C)(C)CC(=O)[O-]`, the Potency result was “inactive”.
With `CCCCOCCOC(C)=O`, the Potency result was “inactive”.
The same measure, in the same setting: as for `CC(C)(O)C#N`, the entry is “inactive”; as for `c1ccc(C2CO2)cc1` (stereo unspecified), “inactive”.
On the same count and under the same terms, as for `NC(=O)CN1CCCC1=O`, the entry is “inactive”; as for `Clc1cccc(Cl)c1`, “inactive”.
The same measure, in the same setting: as for `COP(=S)(OC)SCn1nnc2ccccc2c1=O`, the figure is 30 µM (active) and inactive; as for `Clc1ccc(C(Cl)(Cl)Cl)cc1`, “inactive”; as for `CC1CC(=O)O1` (stereo unspecified), “inactive”.
`O=S(=O)(O)C(F)(F)C(F)(F)C(F)(F)C(F)(F)C(F)(F)C(F)(F)C(F)(F)C(F)(F)F`: the Potency entry is “inactive”.
Same read-out and setting: as for `CCCCCCCC[N+](C)(CCCCCCCC)CCCCCCCC`, the figure is 193 nM (active) and 48.6 nM (active) and 306 nM (active).
Still for that read-out and setting: the value for `Nc1ccc2ccccc2c1` was “inactive”; that for `COP(=O)(NC(C)=O)SC` (stereo unspecified) was 27.3 µM (active) and inactive; that for `CCOP(=O)(O)OCC` (tested in a mixture with another compound) was 0.0482 µM (active).
Regarding `CCC[CH2][Sn]([Cl])([Cl])[CH2]CCC`, the Potency is 196 nM (active) and 243 nM (active).
Turning to `Cl`, the Potency entry was “inactive”.
Regarding `CC(C)(O)C(=O)Nc1ccc([N+](=O)[O-])c(C(F)(F)F)c1`, the Potency was 24.8 µM (active) and 22.4 µM (active).
Regarding `C[C@]12CCC(=O)C=C1CC[C@@H]1[C@@H]2CC[C@@]2(C)[C@H]1CC[C@]2(C)O`, the Potency was 6.16 µM (active).
Still for that read-out and setting: as for `NN=C(N)N`, the entry is “inactive”.
Same read-out and setting: as for `CCOP(=S)(OCC)SCSC(C)(C)C`, the entry is “inactive”.
For the molecule `O=P(OCCCl)(OCCCl)OCCCl`, the Potency entry is “inactive”.
Still for that read-out and setting: the value for `CNC(=S)S` was “inactive”.
On the same count and under the same terms, the value for `CC(C)Nc1ccc(Nc2ccccc2)cc1` was 5.43 µM (active); that for `C[N+](C)(C)C` was “inactive”; that for `CCCCOCC1CO1` (stereo unspecified) was “inactive”.
Same read-out and setting: as for `CCCCC(C#N)(Cn1cncn1)c1ccc(Cl)cc1` (stereo unspecified), the entry is “inactive”.

Another test concerns the target Estrogen receptor beta (Homo sapiens) (UniProt Q92731). Nature of the test: qHTS assay to identify small molecule agonists of the estrogen receptor beta (ER-beta) signaling pathway (AID 1259377; active = well fitted activation curve with a large enough effect in the signal ratio in the repeat runs, not every such curve was filed as active; the % refers to the signal ratio). The settings on record: ER-beta-UAS-bla HEK293T, beta-lactamase FRET ratio, 16 h; series mostly up to 92.4 µM. In short, it runs like this: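 ER-beta-UAS-bla HEK293T cells in medium with 2% charcoal-stripped FBS were exposed to compounds for 16 h at 37C. Beta-lactamase reporter activity was read as fluorescence after 2 h with LiveBLAzer B/G FRET substrate at room temperature.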
As to `N#Cc1nn(-c2c(Cl)cc(C(F)(F)F)cc2Cl)c(N)c1S(=O)C(F)(F)F` (stereo unspecified), the Potency entry was “inactive”.
With `CCCCSP(=O)(SCCCC)SCCCC`, the Potency entry is “inactive”.
As for `O=[N+]([O-])c1ccc(Nc2ccccc2)cc1`, the Potency entry was “inactive”.
As to `O=C(O)CF`, the Potency entry was “inactive”.
With `CC1(C)Cc2cccc(O)c2O1`, the Potency entry is “inactive”.
`NC(=O)CN1CCCC1=O`: the Potency result was “inactive”.
On the same count and under the same terms, the value for `Clc1cccc(C(Cl)(Cl)Cl)n1` was “inactive”.
Still for that read-out and setting: the value for `Clc1cccc(Cl)c1` was “inactive”; that for `COP(=S)(OC)SCn1nnc2ccccc2c1=O` was “inactive”.
Regarding `COc1ccc(O)c(C(C)(C)C)c1`, the Potency result is “inactive”.
As for `COP(=O)(NC(C)=O)SC` (stereo unspecified), the Potency result is “inactive”.
Consider `CCC[CH2][Sn]([Cl])([Cl])[CH2]CCC`, for which the Potency result is “inactive”.
For the molecule `CC(C)(O)C(=O)Nc1ccc([N+](=O)[O-])c(C(F)(F)F)c1`, the Potency entry was “inactive”.
Still for that read-out and setting: as for `O=P(OCCCl)(OCCCl)OCCCl`, the entry is “inactive”; as for `CC1=C(C(=O)Nc2ccccc2)SCCO1`, “inactive”.
Still for that read-out and setting: the value for `O=NN1CCOCC1` was “inactive”.
For the molecule `CC(C)Nc1ccc(Nc2ccccc2)cc1`, the Potency result was “inactive”.

The target is the same in the next test. Nature of the test: qHTS assay to identify small molecule antagonists of the estrogen receptor beta (ER-beta) signaling pathway (AID 1259378; active = well fitted inhibition curve with a large enough effect in the signal ratio in the repeat runs, not every such curve was filed as active; the % refers to the signal ratio; note: potency is the fitted concentration of half-maximal effect). As to conditions: ER-beta-UAS-bla HEK293T, beta-lactamase FRET ratio, 16 h; series mostly up to 92.4 µM. The method, boiled down:
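ER-beta-UAS-bla HEK293T cells in 2% charcoal-stripped FBS medium treated with compound plus 1nM final 17-beta-estradiol for 16 hr at 37C. Beta-lactamase reporter read by FRET substrate fluorescence after 2 hours at room temperature.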
For the molecule `N#Cc1nn(-c2c(Cl)cc(C(F)(F)F)cc2Cl)c(N)c1S(=O)C(F)(F)F` (stereo unspecified), the Potency was 23.7 µM (active).
Still for that read-out and setting: the value for `CCCCSP(=O)(SCCCC)SCCCC` was “inactive”; that for `CC(C)(O)C#N` was “inactive”; that for `O=C(O)CF` was “inactive”.
With `CC1(C)Cc2cccc(O)c2O1`, the Potency entry is “inactive”.
Turning to `NC(=O)CN1CCCC1=O`, the Potency entry was “inactive”.
As for `Clc1cccc(C(Cl)(Cl)Cl)n1`, the Potency entry is “inactive”.
On the same count and under the same terms, as for `Clc1cccc(Cl)c1`, the entry is “inactive”; as for `COc1ccc(O)c(C(C)(C)C)c1`, “inactive”; as for `CCCCCCCC[N+](C)(CCCCCCCC)CCCCCCCC`, 17.2 µM (active).
Consider `Nc1ccc2ccccc2c1`, for which the Potency entry is “inactive”.
Take `COP(=O)(NC(C)=O)SC` (stereo unspecified): the Potency entry was “inactive”.
`CC(C)(O)C(=O)Nc1ccc([N+](=O)[O-])c(C(F)(F)F)c1`: the Potency result was “inactive”.
Still for that read-out and setting: as for `O=P(OCCCl)(OCCCl)OCCCl`, the entry is “inactive”; as for `CC1=C(C(=O)Nc2ccccc2)SCCO1`, “inactive”.
`O=NN1CCOCC1`: the Potency result is “inactive”.

Test system in the next test: not listed separately
In words: qHTS assay to identify small molecule agonists of the androgen receptor (AR) signaling pathway in the presence of an antagonist - cell viability counter screen (AID 1259379). Note: nearly all actives have a fitted effect of over 25% in size. Note: potency is the fitted concentration of half-maximal effect. As to conditions: MDA-kb2 viability, CellTiter-Fluor, 16 h; series mostly up to 92.4 µM. The method, boiled down: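 Cytotoxicity counter-screen run in the same wells as the nilutamide-challenged (3.0 µM final) AR agonist assay in MDA-kb2 cells. Compounds tested at 15 concentrations for 16 h, 37 °C without CO2; CellTiter-Fluor fluorescence read.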
Consider `ClCC(Cl)CCl`, for which the Potency entry was “inactive”.
As to `N#Cc1nn(-c2c(Cl)cc(C(F)(F)F)cc2Cl)c(N)c1S(=O)C(F)(F)F` (stereo unspecified), the Potency is 61.5 µM (active) and inactive.
Same read-out and setting: the value for `CC[n+]1c(-c2ccccc2)c2cc(N)ccc2c2ccc(N)cc21` was 24.2 µM (active) and 10.6 µM (active); that for `O=[N+]([O-])c1ccc(Cl)c([N+](=O)[O-])c1` was 22 µM (active) and 21.7 µM (active).
On to `CCCCSP(=O)(SCCCC)SCCCC`, for which the Potency result was “inactive”.
Consider `O=[N+]([O-])c1ccc(Nc2ccccc2)cc1`, for which the Potency is 30.9 µM (active) and 30.6 µM (active).
Turning to `C[N+](C)(C)CC(=O)[O-]`, the Potency result was “inactive”.
Regarding `CCCCOCCOC(C)=O`, the Potency result is “inactive”.
Still for that read-out and setting: as for `CC(C)(O)C#N`, the entry is “inactive”; as for `c1ccc(C2CO2)cc1` (stereo unspecified), “inactive”.
The same measure, in the same setting: the value for `O=C(O)CF` was “inactive”; that for `CC1(C)Cc2cccc(O)c2O1` was “inactive”; that for `NC(=O)CN1CCCC1=O` was “inactive”.
The same measure, in the same setting: as for `Clc1cccc(C(Cl)(Cl)Cl)n1`, the entry is “inactive”; as for `Clc1cccc(Cl)c1`, “inactive”.
With `COP(=S)(OC)SCn1nnc2ccccc2c1=O`, the Potency entry is “inactive”.
The same measure, in the same setting: as for `Clc1ccc(C(Cl)(Cl)Cl)cc1`, the entry is “inactive”; as for `CC1CC(=O)O1` (stereo unspecified), “inactive”.
Same read-out and setting: the value for `O=S(=O)(O)C(F)(F)C(F)(F)C(F)(F)C(F)(F)C(F)(F)C(F)(F)C(F)(F)C(F)(F)F` was “inactive”; that for `COc1ccc(O)c(C(C)(C)C)c1` was “inactive”; that for `CCCCCCCC[N+](C)(CCCCCCCC)CCCCCCCC` was 12.2 µM (active) and 2.73 µM (active) and 24.3 µM (active).
Turning to `Nc1ccc2ccccc2c1`, the Potency result is “inactive”.
Turning to `COP(=O)(NC(C)=O)SC` (stereo unspecified), the Potency entry was “inactive”.
Same read-out and setting: as for `CCOP(=O)(O)OCC` (tested in a mixture with another compound), the entry is “inactive and 27.1 µM (active)”; as for `CCC[CH2][Sn]([Cl])([Cl])[CH2]CCC`, 552 nM (active) and 1.09 µM (active).
Regarding `Cl`, the Potency entry is “inactive”.
As for `C[C@]12CCC(=O)C=C1CC[C@@H]1[C@@H]2CC[C@@]2(C)[C@H]1CC[C@]2(C)O`, the Potency entry was “inactive”.
`NN=C(N)N`: the Potency entry was “inactive”.
As to `CCOP(=S)(OCC)SCSC(C)(C)C`, the Potency result is “inactive”.
On the same count and under the same terms, the value for `O=P(OCCCl)(OCCCl)OCCCl` was “inactive”.
For `CC1=C(C(=O)Nc2ccccc2)SCCO1`, the Potency result is “inactive”.
Consider `O=NN1CCOCC1`, for which the Potency result is “inactive”.
In the case of `CNC(=S)S`, the Potency entry is “inactive”.
On to `CC(C)Nc1ccc(Nc2ccccc2)cc1`, for which the Potency was 60.9 µM (active) and 68.6 µM (active).
On the same count and under the same terms, the value for `C[N+](C)(C)C` was “inactive”.
Same read-out and setting: the value for `CCCCOCC1CO1` (stereo unspecified) was “inactive”.
Still for that read-out and setting: as for `CCCCC(C#N)(Cn1cncn1)c1ccc(Cl)cc1` (stereo unspecified), the entry is “inactive”.
